Compound activity: PubChem, The Scripps Research Institute Molecular Screening Center
Hits are enriched below; roughly 3.4% of the tested compounds scored in any of these assays.
PAFAH2 inh: PAFAH2 enzyme inhibitors, primary screen, biochemical, fluorescence polarization, human; Platelet-activating factor acetylhydrolase 2, cytoplasmic (Homo sapiens), Q99487; recombinant PAFAH2, FP-rhodamine activity probe; inhibition, % at 3.39 µM; 340,000 compounds, 0.99% hits; AID 492956, 2010;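 active means inhibition above the mean over all tested compounds plus 3 SD, cut at about 30% in these data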;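 further: inhibitors block probe labeling of enzyme so polarization drops; 0% = enzyme with DMSO and 100% = wells lacking PAFAH2 protein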
pPAFAH inh: pPAFAH enzyme inhibitors, primary screen, biochemical, fluorescence polarization, human; inhibition, % at 3.39 µM; recombinant pPAFAH, FP-rhodamine probe fluorescence polarization; Platelet-activating factor acetylhydrolase (Homo sapiens), Q13093; 330,000 compounds, 1.5% hits;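 active means inhibition above the mean inhibition across the screen plus 3 SD, cut at about 25% in these data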;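 further: inhibitors block binding of the rhodamine activity-based probe so polarization drops; 0% = enzyme with DMSO and 100% = wells lacking pPAFAH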
PAFAH1B3 inh: PAFAH1B3 enzyme inhibitors, primary screen, biochemical, fluorescence polarization, human | inhibition, % at 3.39 µM | recombinant PAFAH1B3, FP-rhodamine probe | Platelet-activating factor acetylhydrolase IB subunit alpha1 (Homo sapiens), Q15102 | 340,000 compounds, 0.28% hits;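 active means inhibition above the screen-wide average of all tested compounds plus 3 SD, cut at about 25% in these data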;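 further: 0% = enzyme with DMSO only and 100% = wells lacking PAFAH1B3 protein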
Target sequence (Q15102 whole entry, looked up): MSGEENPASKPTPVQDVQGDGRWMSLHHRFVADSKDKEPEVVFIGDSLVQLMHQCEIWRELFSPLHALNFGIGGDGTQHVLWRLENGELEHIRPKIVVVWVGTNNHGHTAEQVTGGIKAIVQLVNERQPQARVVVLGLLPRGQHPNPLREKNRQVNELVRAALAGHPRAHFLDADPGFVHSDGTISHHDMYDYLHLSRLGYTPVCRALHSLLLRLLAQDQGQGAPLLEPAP
PAFAH1B2 inh: PAFAH1B2 enzyme inhibitors, primary screen, biochemical, fluorescence polarization, human. AID 492953, 2010. inhibition, % at 3.39 µM. recombinant PAFAH1B2, FP-rhodamine activity probe. 340,000 compounds, 1.2% hits. Platelet-activating factor acetylhydrolase IB subunit alpha2 (Homo sapiens), P68402;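 active means inhibition above the mean of all tested compounds plus 3 SD, cut at about 24% in these data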;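 further: 0% = enzyme with DMSO and 100% = wells lacking PAFAH1B2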
Target sequence (P68402 whole entry, looked up): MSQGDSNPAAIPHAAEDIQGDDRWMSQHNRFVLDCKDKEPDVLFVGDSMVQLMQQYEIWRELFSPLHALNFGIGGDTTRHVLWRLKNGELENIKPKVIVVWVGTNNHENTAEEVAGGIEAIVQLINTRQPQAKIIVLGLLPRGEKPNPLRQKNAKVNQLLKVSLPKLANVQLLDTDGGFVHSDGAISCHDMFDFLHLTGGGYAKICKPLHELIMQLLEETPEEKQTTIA
PP5 inh: PP5 phosphatase inhibitors, primary screen, biochemical, fluorescence; purified PP5c, OMFP substrate fluorescence; inhibition, % at 6.7 µM; 320,000 compounds, 0.18% hits;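 active means inhibition above the campaign's mean inhibition across all tested compounds plus 3 SD, cut at about 9.5% in these data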;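 further: 0% = DMSO only and 100% = 100 µM cantharidin control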
PP1 counter: PP1-alpha phosphatase inhibitors, primary screen, counter-screen for PP5 inhibitor project, biochemical, fluorescence, OMFP substrate, single point; Serine/threonine-protein phosphatase PP1-alpha catalytic subunit (Homo sapiens), P62136; purified PP1alpha; inhibition, % at 6.7 µM; 320,000 compounds, 0.9% hits;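 active means inhibition above the mean inhibition of all tested compounds plus 3 SD, computed separately for each screening campaign, cut at about 15% in these data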
PAFAH2 FP conf: PAFAH2 enzyme inhibitors, confirmation, biochemical, fluorescence polarization, human. shares compounds with PAFAH2 inh. recombinant PAFAH2, FP-rhodamine activity probe. inhibition, % at 3.39 µM. 2,300 compounds, 65% hits;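 active means mean inhibition over three repeats above a set limit taken from the earlier primary screen, cut at about 30% in these data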;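 further: inhibitor blocks binding of rhodamine activity probe so polarization falls; 0% = enzyme with DMSO and 100% = wells lacking PAFAH2 protein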
PAFAH1B3 confirm: PAFAH1B3 enzyme inhibitors, confirmation, biochemical, fluorescence polarization, human; shares compounds with PAFAH1B3 inh; recombinant PAFAH1B3, FP-Rh activity-based probe; inhibition, % at 3.39 µM; 390 compounds, 30% hits; AID 493032, 2011;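 active means average inhibition over triplicate runs above the hit cutoff set in the earlier primary screen, cut at about 25% in these data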;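 further: 0% = enzyme with DMSO and 100% = wells lacking PAFAH1B3 protein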
Active calls of the source: *; . = no result shown; ! = repeats disagree.

SMILES | PAFAH2 inh | pPAFAH inh | PAFAH1B3 inh | PAFAH1B2 inh | PP5 inh | PP1 counter | PAFAH2 FP conf | others
COc1ccc(Nc2nc(-c3cc4cccc(OC)c4oc3=O)cs2)cc1 | -2 | 12 | -2 | 0 | 1 | 1 | .
CCOC(=O)N1CCN(S(=O)(=O)c2ccc(Cl)cc2)CC1 | 2 | 12 | 10 | 6 | 3 | -2 | .
CC1CCCC(NC(=O)COC(=O)c2ccc(Cl)nc2)C1C (stereo unspecified) | 33* | 1 | -7 | 0 | -1 | -4 | 24
COc1cccc(OCC(O)CN2CCC(CN3C(=O)c4cccc5cccc(c45)C3=O)CC2)c1 (stereo unspecified) | -2 | -3 | -1 | -1 | 8 | -4 | .
CC(NC(=O)COC(=O)c1ccccc1SCC(=O)N1CCCC1)c1ccccc1 (stereo unspecified) | 51* | 6 | 1 | 2 | -1 | -4 | 42*
COc1ccc(CCC2(C)OCC(CCCCO)O2)cc1 (stereo unspecified) | -3 | . | -6 | 6 | . | . | .
CCn1cc([N+](=O)[O-])c(C(=O)Nc2ccn(Cc3ccccc3)n2)n1 | -5 | -3 | 4 | 1 | 0 | -1 | .
Cc1ccc(N2C(=O)c3ccccc3C2=O)cc1 | 4 | -7 | -1 | 7 | -2 | 5 | .
COc1cc(C(=O)NCC2CCCN2S(=O)(=O)c2cccs2)cc(OC)c1OC (stereo unspecified) | -2 | 0 | 8 | 0 | 0 | -3 | .
CSc1nc(SCCO)c2sc3nc(-c4ccco4)c4c(c3c2n1)CC(C)(C)OC4 | 10 | . | 1 | -4 | . | . | .
COc1cc(/C=C/C(=O)OCC(=O)NC(=O)NC(C)C)cc(OC)c1OC | 0 | -2 | 4 | 3 | 1 | -3 | .
CCOc1ccc(C(=O)OCC(=O)Nc2cccnc2Cl)cc1OCC | 74* | 8 | 2 | 2 | . | . | 58*
CN(C)c1ccc(C2Nc3ccccc3C(=O)N2NS(C)(=O)=O)cc1 (stereo unspecified) | 1 | . | 4 | 5 | . | . | .
CCOc1ccccc1-n1nnnc1SCC(=O)N1CCCC1=O | 66* | 0 | 17 | 2 | . | . | 56*
O=C(/C=C/c1ccccc1)N1CCC(N2CCC(C(=O)N3CCOCC3)CC2)CC1 | 1 | -1 | 14 | 6 | -4 | -3 | .
CCN(CC)S(=O)(=O)c1ccc(C(O)=C(C#N)c2nc3ccccc3n2C)cc1 | 9 | . | 11 | 4 | . | . | .
CC[n+]1c(/C=C(\C)SC)sc2ccccc21 | 5 | 5 | -5 | 0 | 2 | 2 | .
Cc1ccc(NC2=C(N3CCCCC3)C(=O)c3ccccc3C2=O)cc1 | 29 | -1 | 41* | 12 | 9 | 5 | . | PAFAH1B3 confirm=17
COc1cc(/C=C/C(=O)OCC(=O)N2CCC(C)CC2)ccc1OCC#N | 42* | 0 | 9 | 1 | 0 | -2 | 22
O=C(O)c1cc(N/N=C/C=C/c2ccccc2[N+](=O)[O-])ccc1Cl | 7 | 15 | 5 | 5 | -4 | -2 | .
O=C(COC(=O)c1cc(Br)ccc1O)NC1CCCCCC1 | 25 | 6 | 13 | 1 | -2 | -3 | .
CCOc1ccc(-c2nc3ccccc3c(=O)o2)cc1 | 54* | -1 | 3 | -4 | 0 | -1 | 60*
CCN(CC)c1ccc(C(=O)OCC(=O)N(C)Cc2ccccc2)cc1 | 48* | 15 | 4 | 1 | -3 | 2 | 36*
C[C@]12c3[nH]c4ccc(Cl)cc4c3CCN1C(=O)[C@@H](CC(=O)NCc1ccco1)C[C@@H]2C(=O)N1CCCCC1 | 1 | 7 | 4 | 5 | . | . | .
